Among the data in PubChem BioAssay (NCATS) are activity change, negative = cytotoxic and Potency values, retold here.

Records with an inconclusive call do not appear. Entries that show only a call come without a potency. Calls of active or inactive are those of the source. Calls come from the whole dose curve; as a rule, active = well fitted curve in the direction sought with a large enough effect; inconclusive = small, poorly fitted or top-dose-only effect, or another doubt; inactive = no such curve, though single readings can be large; an effect the other way counts as inactive or inconclusive.

One assay in a line: qHTS of pediatric cancer cell lines to identify multiple opportunities for drug repurposing: Primary screen for SK-N-MC cells (AID 1347093). Conditions: SK-N-MC viability, CellTiter-Glo luminescence, 48 h; series mostly up to 46 µM. The method, boiled down:
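Metabolically active cells were quantified by ATP-dependent luminescence (CellTiter-Glo, 15 min at room temperature) following 48 h treatment. Cells had been plated at 500-1,000 per well and settled for 5 h beforehand.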
A general note: qHTS replaces the single test concentration by a dilution series.
As for `N=C(N)N1CCc2ccccc2C1`, the activity change, negative = cytotoxic was -27.9% [at 4.84 µM] (inactive).
`O=C(NC1CCN(CCc2c[nH]c3ccccc23)CC1)c1ccccc1`: the Potency result was “inactive”.
Same read-out and setting: for `OC(C#CCN1CCCC1)(c1ccccc1)c1ccccc1` the value was “inactive”; for `CCCc1ncc(C[n+]2ccccc2C)c(N)n1`, “inactive”.
Take `COc1cc(N)c(Cl)cc1C(=O)NC1CCN(Cc2ccccc2)CC1`: the Potency entry was “inactive”.
On the same count and under the same terms, the result for `CCN(CC)CCOC(=O)C1(c2ccccc2)CCCC1` reads “inactive”; that for `N#CCC(=O)NN`, “inactive”.
Still for that read-out and setting: for `CCN1CCCC(OC(=O)C(c2ccccc2)c2ccccc2)C1` (stereo unspecified) the value was “inactive”; for `Cc1cccc(C)c1NC(=O)CN1CCCCCC1`, “inactive”; for `c1ccc(-c2nc[nH]c2-c2ccccc2)cc1`, “inactive”.
On the same count and under the same terms, the result for `COc1ccc(CN(CCN(C)C)c2ncccn2)cc1` reads “inactive”; that for `CCCCCCCCCCCCCCCC(=O)O`, “inactive”.
For `CN1CCN(c2cc3c(cc2F)c(=O)c(C(=O)O)cn3-c2ccc(F)cc2)CC1`, the Potency entry was “inactive”.
On the same count and under the same terms, for `O=C(O)P(=O)(O)O` the value was “inactive”; for `FC(F)(F)C(F)(F)C(F)(F)C(F)(F)C(F)(F)C(F)(F)C(F)(F)C(F)(F)Br`, “inactive”; for `CC(C)(C)NCC(O)COc1cccc2c1C[C@H](O)[C@H](O)C2` (stereo partly specified), “inactive”.
The same measure, in the same setting: the result for `Clc1cccc(C(c2ccc3nc[nH]c3c2)n2ccnc2)c1` (stereo unspecified) reads “inactive”; that for `Cc1cc2c(OCC(CNC(C)(C)C)OC(=O)c3ccccc3)cccc2[nH]1` (stereo unspecified), “inactive”; that for `Cc1ccc(-c2ncc(Cl)cc2-c2ccc(S(C)(=O)=O)cc2)cn1`, “inactive”.
On to `CCOc1ccc(NC(C)=O)cc1`, for which the Potency result is “inactive”.
On the same count and under the same terms, the result for `COc1ccccc1N1CCN(CCCCNC(=O)c2ccc(-c3ccc(C(C)=O)cc3)cc2)CC1` reads “inactive”.

A short description of another assay: qHTS of pediatric cancer cell lines to identify multiple opportunities for drug repurposing: Primary screen for BT-37 cells (AID 1347094). Note: potency is the fitted concentration of half-maximal effect. The note with it: BT-37 viability, CellTiter-Glo luminescence, 48 h; series mostly up to 57.3 µM. An outline of the steps:
(§1)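 ATP-based luminescence (CellTiter-Glo) quantifies viability after a 48-hour exposure. Compounds are dosed across 8 or 11 final concentrations; DMSO and 2.3 µM bortezomib serve as controls.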
In the case of `N=C(N)N1CCc2ccccc2C1`, the activity change, negative = cytotoxic is -4.38% [at 6.03 µM] (inactive).
In the case of `O=C(NC1CCN(CCc2c[nH]c3ccccc23)CC1)c1ccccc1`, the Potency result was “inactive”.
Same read-out and setting: for `OC(C#CCN1CCCC1)(c1ccccc1)c1ccccc1` the value was “inactive”.
On the same count and under the same terms, the result for `CC(=O)Nc1ccc(OCC(O)CNC(C)C)cc1` (stereo unspecified) reads “inactive”.
For `COc1cc(N)c(Cl)cc1C(=O)NC1CCN(Cc2ccccc2)CC1`, the Potency entry was “inactive”.
In the case of `CCN(CC)CCOC(=O)C1(c2ccccc2)CCCC1`, the Potency entry is “inactive”.
The same measure, in the same setting: for `C#C[C@]1(O)CC[C@H]2[C@@H]3[C@H](C)CC4=C(CCC(=O)C4)[C@H]3CC[C@@]21C` the value was “inactive”.
Regarding `CCN(CC)CCOC(=O)C(Cc1cccc2ccccc12)CC1CCCO1` (stereo unspecified), the Potency entry is “inactive”.
`N#CCC(=O)NN`: the Potency entry was “inactive”.
The same measure, in the same setting: for `CC(C)(C)CC(C)(C)c1ccc(O)c(-n2nc3ccccc3n2)c1` the value was “inactive”; for `CCN1CCCC(OC(=O)C(c2ccccc2)c2ccccc2)C1` (stereo unspecified), “inactive”; for `CO[C@H]1C=CO[C@@]2(C)Oc3c(C)c(O)c4c(O)c(c(/C=N/N5CCN(C)CC5)c(O)c4c3C2=O)NC(=O)/C(C)=C\C=C[C@H](C)[C@H](O)[C@@H](C)[C@@H](O)[C@@H](C)[C@H](OC(C)=O)[C@@H]1C`, “inactive”.
On the same count and under the same terms, the result for `Cn1c(=O)c2[nH]c(Br)nc2n(C)c1=O` reads “inactive”; that for `c1ccc(-c2nc[nH]c2-c2ccccc2)cc1`, “inactive”.
On the same count and under the same terms, the result for `CN1CCN(c2cc3c(cc2F)c(=O)c(C(=O)O)cn3-c2ccc(F)cc2)CC1` reads “inactive”; that for `Cc1ccc(O)c([C@H](CCN(C(C)C)C(C)C)c2ccccc2)c1`, “inactive”; that for `Cl/C(=C\n1cncn1)c1ccc(Cl)cc1Cl`, “inactive”.
Regarding `Oc1c(Cl)cc(Cl)c(Cl)c1Cc1c(O)c(Cl)cc(Cl)c1Cl`, the Potency is 9.78 µM (active).
On the same count and under the same terms, for `CC(=O)O[C@]1(C(C)=O)CC[C@H]2[C@@H]3C=C(C)C4=CC(=O)CC[C@]4(C)[C@H]3CC[C@@]21C` the value was “inactive”.
Still for that read-out and setting: the result for `Clc1cccc(C(c2ccc3nc[nH]c3c2)n2ccnc2)c1` (stereo unspecified) reads “inactive”.
Same read-out and setting: for `Cc1cc2c(OCC(CNC(C)(C)C)OC(=O)c3ccccc3)cccc2[nH]1` (stereo unspecified) the value was “inactive”; for `Cc1ccc(-c2ncc(Cl)cc2-c2ccc(S(C)(=O)=O)cc2)cn1`, “inactive”; for `CCOc1ccc(NC(C)=O)cc1`, “inactive”.
Regarding `COc1ccccc1N1CCN(CCCCNC(=O)c2ccc(-c3ccc(C(C)=O)cc3)cc2)CC1`, the Potency result is “inactive”.
Turning to `COc1ccc2c(c1)c1c3n2CCN(C)C3=NCC1`, the Potency entry was “inactive”.

A short description of the next assay: qHTS of pediatric cancer cell lines to identify multiple opportunities for drug repurposing: Primary screen for NB-EBc1 cells (AID 1347095). Note: potency is the fitted concentration of half-maximal effect. The note with it: NB-EBc1 neuroblastoma viability, CellTiter-Glo luminescence, 48 h; series mostly up to 46 µM. The method, boiled down: as §1
As to `CC(=O)O[C@]1(C(C)=O)CC[C@H]2[C@@H]3C=C(Cl)C4=CC(=O)CC[C@]4(C)[C@H]3CC[C@@]21C`, the Potency entry is “inactive”.
Turning to `N=C(N)N1CCc2ccccc2C1`, the activity change, negative = cytotoxic was 5.74% [at 4.84 µM] (inactive).
Take `O=C(NC1CCN(CCc2c[nH]c3ccccc23)CC1)c1ccccc1`: the Potency result is “inactive”.
With `OC(C#CCN1CCCC1)(c1ccccc1)c1ccccc1`, the Potency entry is “inactive”.
The same measure, in the same setting: for `CC(=O)Nc1ccc(OCC(O)CNC(C)C)cc1` (stereo unspecified) the value was “inactive”.
The same measure, in the same setting: the result for `CCCc1ncc(C[n+]2ccccc2C)c(N)n1` reads “inactive”; that for `COc1cc(N)c(Cl)cc1C(=O)NC1CCN(Cc2ccccc2)CC1`, “inactive”; that for `CCN(CC)CCOC(=O)C1(c2ccccc2)CCCC1`, “inactive”.
`CCCCc1cc2ccccc2c(OCCN(C)C)n1`: the Potency entry was “inactive”.
On the same count and under the same terms, for `C#C[C@]1(O)CC[C@H]2[C@@H]3[C@H](C)CC4=C(CCC(=O)C4)[C@H]3CC[C@@]21C` the value was “inactive”.
The same measure, in the same setting: for `CCN(CC)CCOC(=O)C(Cc1cccc2ccccc12)CC1CCCO1` (stereo unspecified) the value was “inactive”; for `N#CCC(=O)NN`, “inactive”; for `CC(C)(C)CC(C)(C)c1ccc(O)c(-n2nc3ccccc3n2)c1`, “inactive”.
Still for that read-out and setting: for `CCN1CCCC(OC(=O)C(c2ccccc2)c2ccccc2)C1` (stereo unspecified) the value was “inactive”.
In the case of `CO[C@H]1C=CO[C@@]2(C)Oc3c(C)c(O)c4c(O)c(c(/C=N/N5CCN(C)CC5)c(O)c4c3C2=O)NC(=O)/C(C)=C\C=C[C@H](C)[C@H](O)[C@@H](C)[C@@H](O)[C@@H](C)[C@H](OC(C)=O)[C@@H]1C`, the Potency result is “inactive”.
On the same count and under the same terms, the result for `Cc1cccc(C)c1NC(=O)CN1CCCCCC1` reads “inactive”.
Same read-out and setting: the result for `Cn1c(=O)c2[nH]c(Br)nc2n(C)c1=O` reads “inactive”; that for `c1ccc(-c2nc[nH]c2-c2ccccc2)cc1`, “inactive”.
On to `COc1ccc(CN(CCN(C)C)c2ncccn2)cc1`, for which the Potency result is “inactive”.
The same measure, in the same setting: for `C[N+]1(CC2COC(c3ccccc3)(C3CCCCC3)O2)CCCCC1` (stereo unspecified) the value was “inactive”.
Regarding `CCCCCCCCCCCCCCCC(=O)O`, the Potency result is “inactive”.
With `CN1CCN(c2cc3c(cc2F)c(=O)c(C(=O)O)cn3-c2ccc(F)cc2)CC1`, the Potency result was “inactive”.
`O=C(O)P(=O)(O)O`: the Potency result is “inactive”.
The same measure, in the same setting: the result for `FC(F)(F)C(F)(F)C(F)(F)C(F)(F)C(F)(F)C(F)(F)C(F)(F)C(F)(F)Br` reads “inactive”; that for `Cl/C(=C\n1cncn1)c1ccc(Cl)cc1Cl`, “inactive”.
Still for that read-out and setting: for `CC(C)(C)NCC(O)COc1cccc2c1C[C@H](O)[C@H](O)C2` (stereo partly specified) the value was “inactive”; for `Oc1c(Cl)cc(Cl)c(Cl)c1Cc1c(O)c(Cl)cc(Cl)c1Cl`, 4.73 µM (active).
On the same count and under the same terms, for `CC(=O)O[C@]1(C(C)=O)CC[C@H]2[C@@H]3C=C(C)C4=CC(=O)CC[C@]4(C)[C@H]3CC[C@@]21C` the value was “inactive”.
Regarding `Clc1cccc(C(c2ccc3nc[nH]c3c2)n2ccnc2)c1` (stereo unspecified), the Potency result was “inactive”.
Consider `Cc1cc2c(OCC(CNC(C)(C)C)OC(=O)c3ccccc3)cccc2[nH]1` (stereo unspecified), for which the Potency result is “inactive”.
Still for that read-out and setting: for `CCCCCCCCCCCCCC(=O)OC(C)C` the value was “inactive”; for `Cc1ccc(-c2ncc(Cl)cc2-c2ccc(S(C)(=O)=O)cc2)cn1`, “inactive”.
Same read-out and setting: for `CCOc1ccc(NC(C)=O)cc1` the value was “inactive”; for `COc1ccccc1N1CCN(CCCCNC(=O)c2ccc(-c3ccc(C(C)=O)cc3)cc2)CC1`, “inactive”; for `COc1ccc2c(c1)c1c3n2CCN(C)C3=NCC1`, “inactive”.
